Test results published in PubChem BioAssay (NCATS).
Results filed as inconclusive are left out. Values without a mark were called inactive. Activity calls are given as the source filed them. Calls follow the shape of the dose curve; as a rule, active = well fitted inhibition curve with a large enough effect; inconclusive = small, poorly fitted or top-dose-only effect; inactive = flat fitted curve, though single readings scatter.

The compounds below were run on astro (assay: Drug repurposing screens with cells derived from glioblastoma tumor samples (AID 1345199; also: nearly all actives have a fitted effect of over 40% in size)). Details: viability, ATP luminescence, 48 h; series mostly up to 45.9 µM; activity, negative = cell killing: at the top concentration.
Summary of the method: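 Primary testing used CD133+ neurospheres from four GBM patients, seven concentrations, 48 h exposure and ATP-based viability; confirmation added three slower-growing patient lines.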
% is scaled to controls: 0 for no effect and ±100 for the full control effect; potency is read from the fitted curve at half-maximal effect.

SMILES | activity, negative = cell killing | Potency
O=C1c2ccccc2C(=O)C1c1ccccc1 | -8.57% [at 21.2 µM] | 
CO/N=C1\CN(c2nc3c(cc2F)c(=O)c(C(=O)O)cn3C2CC2)CC1CN (centres undefined) | -14.5% | 
NC[C@H]1O[C@H](O[C@H]2[C@H](O)[C@@H](O[C@H]3O[C@H](CO)[C@@H](O)[C@H](N)[C@H]3O)[C@H](N)C[C@@H]2N)[C@H](N)[C@@H](O)[C@@H]1O |  | inactive
NC(CS)C(=O)O (centres undefined) | -12.9% | 
CNCCC=C1c2ccccc2CCc2ccccc21 |  | 11.2 µM (active)
NCCc1ccn[nH]1 | -11.5% [at 21.2 µM] | 
C[N+]1(CCCCC[N+]2(C)CCCC2)CCCC1 | -9.21% | 
CCOc1ccc2nc3cc(N)ccc3c(N)c2c1 | -18.8% | 
CN1[C@@H]2CC[C@H]1CC(OC(=O)c1c[nH]c3ccccc13)C2 (some centres undefined) | 7.69% | 
NC(=O)CC[C@@H]1NC(=O)[C@H](Cc2ccccc2)NC(=O)[C@H](Cc2ccc(O)cc2)NC(=O)CCSSC[C@@H](C(=O)N2CCC[C@H]2C(=O)N[C@@H](CCCN=C(N)N)C(=O)NCC(N)=O)NC(=O)[C@H](CC(N)=O)NC1=O |  | inactive
CN(C/C=C/c1ccccc1)Cc1cccc2ccccc12 | -13.4% | 
Cc1c(F)c(N2CCNC(C)C2)cc2c1c(=O)c(C(=O)O)cn2C1CC1 (centres undefined) | -3.18% | 
COc1cc(OC)cc(OC)c1 | -17.4% | 
Cc1onc(-c2c(Cl)cccc2Cl)c1C(=O)N[C@@H]1C(=O)N2[C@@H]1SC(C)(C)[C@@H]2C(=O)O | -23.2% | 
CCCC(=O)Nc1ccc(OCC(O)CNC(C)C)c(C(C)=O)c1 (centres undefined) | -4.59% [at 21.2 µM] | 
CCOC(=O)OC(C)OC1=C(C(=O)Nc2ccccn2)N(C)S(=O)(=O)c2ccccc21 (centres undefined) | -5.18% | 
Cc1cccc(C)c1NC(=O)CN1CCN(CCCC(c2ccc(F)cc2)c2ccc(F)cc2)CC1 | -22.7% [at 21.2 µM] | 

SMILES | activity, negative = cell killing | Potency
c1ccc(OCc2ccc(CCCN3CCOCC3)cc2)cc1 | -16.3% | 
CC1(C)OC[C@@H](COC(=O)CCc2ccc(OC[C@@H](O)CNCCNC(=O)N3CCOCC3)cc2)O1 |  | inactive
CCCCCCCCCCCCCCCCOP(=O)([O-])OCC[N+](C)(C)C | -3.36% | 
O=C(O)c1cc2cc(Cc3cccnc3)ccc2o1 | -14.4% | 
Nc1nc2ncc(CNc3ccc(C(=O)N[C@@H](CCC(=O)O)C(=O)O)cc3)nc2c(=O)[nH]1 | 0.092% | 
C=C1C[C@H]2[C@@H]3C=C(C)C4=CC(=O)CC[C@]4(C)[C@H]3CC[C@]2(C)[C@@]1(OC(C)=O)C(C)=O | -14.5% | 
O=C1[C@H]2CCCC[C@H]2C(=O)N1CCCCN1CCN(c2nsc3ccccc23)CC1 | -29.4% | 
CCN(CC)CCOC(=O)C(c1ccccc1)C1CCCCC1 (centres undefined) | -13.2% | 
CCCCC1=NC2(CCCC2)C(=O)N1Cc1ccc(-c2ccccc2-c2nn[nH]n2)cc1 | -9.11% | 
CCN1CCC[C@H]1CNC(=O)c1c(OC)ccc(Br)c1OC | -12.1% | 
C[n+]1c2cc(N)ccc2cc2ccc(N)cc21 (tested in a mixture with another compound) |  | 11.2 µM (active)
CCCCOc1ccc(OCCCN2CCOCC2)cc1 | -29.9% [at 21.2 µM] | 
CC(=O)Nc1c(I)cc(I)c(C(=O)O)c1I | -16.1% | 
CC[N+](CC)(CCNC(=O)C(=O)NCC[N+](CC)(CC)Cc1ccccc1Cl)Cc1ccccc1Cl | -12.8% | 
CCN1CCN(c2cc3c(cc2F)c(=O)c(C(=O)O)cn3C2CC2)CC1 | -12.3% | 
CCCN1CCCC[C@H]1C(=O)Nc1c(C)cccc1C | -19.5% | 
C[C@@H]1C(=O)NC2=Nc3cccc(Cl)c3CN21 | -22% | 
